# Counter-ions that a name gives are not always drawn. Like-named read-outs stand apart in the source and are kept apart here. Hit rate of the full screen: of about 3,300 compounds, about 95 (3%) showed an effect of 50% or more. The sample as a whole holds a higher share of strong results than the screen did.
# Test system: HCoV-229E
# Design: species or system Huh-7; HTS, protection from HCoV-229E induced cell death, luminescent cell viability (CellCounting-Lite 2.0), inhibition rate
# Conditions: 24 h post infection, 1 h compound pre-incubation, 10 µM, inhibitor
Compound,"229E Inhibition rate (229E Inhibition rate, 24 h)",229E Inhibition rate
"Cc1ccc(C(=O)O)cc1C [3,4-Dimethylbenzoic acid]",,23.9%
COc1cc(O)ccc1/C=C/C(=O)c1ccc(O)cc1 [Echinatin],,0%
c1c2c(cc3c1OCO3)-c1cc3ccc4c(c3c[n+]1CC2)OCO4 [Coptisine (chloride)],32%,
COc1cc(-c2coc3cc(O)c(OC)c(O)c3c2=O)cc(O)c1OC [Irigenin],,11.4%
COc1cc(-c2coc3cc4c(c(O)c3c2=O)OCO4)cc(O)c1OC [Dichotomitin],,53.3%
CC(=O)O[C@H]1[C@H]2[C@H]([C@@H]3[C@H]4OC(=O)[C@@](C)(O)[C@@]5(C)C(=O)C[C@@H](C)[C@@H]([C@@H]45)[C@@]3(C)[C@H]1OC(C)=O)[C@@H](OC(C)=O)C(=O)[C@H]1C[C@@H]3O[C@@H]3[C@H](OC(C)=O)[C@]21C [Taccalonolide C],,10.3%
C[C@H](CC[C@@H](O)C(C)(C)O)[C@H]1CC[C@@]2(C)[C@@H]3CC=C4[C@@H](CC[C@H](O[C@@H]5O[C@H](CO[C@@H]6O[C@H](CO)[C@@H](O)[C@H](O)[C@H]6O)[C@@H](O)[C@H](O)[C@H]5O)C4(C)C)[C@]3(C)[C@H](O)C[C@]12C [Mogroside II-A2],,10%
C/C=C(\C)C(=O)OC1c2c(ccc3ccc(=O)oc23)OC(C)(C)C1OC(=O)/C(C)=C/C (stereo not drawn) [Praeruptorin B],,53.9%
CC(=O)OC[C@H]1O[C@@H](O[C@@H]2[C@@H](O)[C@H](O[C@@H]3[C@H](O)C(C)(C)C[C@H]4C5=CC[C@@H]6[C@@]7(C)CC[C@H](O[C@@H]8O[C@H](C(=O)O)[C@@H](O)[C@H](O)[C@H]8O[C@@H]8O[C@H](CO)[C@H](O)[C@H](O)[C@H]8O[C@@H]8O[C@H](CO)[C@@H](O)[C@H](O)[C@H]8O)[C@](C)(CO)[C@@H]7CC[C@@]6(C)[C@]5(C)CC[C@@]34C)OC[C@@H]2O)[C@H](OC(C)=O)[C@@H](OC(C)=O)[C@@H]1OC(C)=O [Soyasaponin Ab],,46.7%
COc1ccc(-c2oc3c(CC=C(C)C)c(O)cc(O)c3c(=O)c2O)cc1 [Icaritin],,8.6%
CO[C@@H]1[C@@H](OC)[C@H](C)[C@@](O)(CC(=O)O)O[C@H]1[C@H](C)[C@H]1O[C@@]2(CC[C@@](C)([C@H]3CC[C@@](C)([C@@H]4O[C@@H]([C@H]5O[C@](C)(O)[C@H](C)C[C@@H]5C)C[C@@H]4O[C@@H]4C[C@H](OC)[C@@H](OC)[C@H](C)O4)O3)O2)C[C@H](O)[C@H]1C [Maduramicin (ammonium)],,3.4%
OCc1ccccc1O [Salicyl alcohol],,51.5%
CCCCC[C@H](O)CC(=O)CCc1ccc(O)c(OC)c1 [[6]-Gingerol],,52.8%
COc1cc(C(C)=O)ccc1O [Apocynin],,5.3%
Cc1cc(O[C@@H]2O[C@H](CO)[C@@H](O)[C@H](O)[C@H]2O)c2c(c1)C(=O)c1cccc(O)c1C2=O [Chrysophanein],,51.1%
C/C=C(/C)C(=O)O[C@H]1[C@@H](OC(C)=O)c2c(ccc3ccc(=O)oc23)OC1(C)C [Praeruptorin A],,19.1%
CC(C)=CCC/C(C)=C/C=O [Citral],,47.4%
CC(=O)OCCC(C)CCC=C(C)C (stereo not drawn) [Citronellyl acetate],,16.2%
"C[C@H](O)[C@H](O)C1=Nc2c(nc(N)[nH]c2=O)NC1 [7,8-Dihydro-L-biopterin]",,24.5%
CC(C)=CCc1c2ccoc2c(O)c2oc(=O)ccc12 [Alloimperatorin],,0%
CSCCC(NC(C)=O)C(=O)O (racemic) [N-Acetyl-DL-methionine],,32.7%

Compound,"229E Inhibition rate (229E Inhibition rate, 24 h)",229E Inhibition rate
CCC(O)CC [3-Pentanol],,19%
"O=C(O)c1ccc(O)c(O)c1O [2,3,4-Trihydroxybenzoic acid]",,18%
CC1=C\[C@@H](O)CC(=O)Cc2nc(co2)C(=O)N2CCC=C2C(=O)O[C@H](C(C)C)[C@H](C)/C=C/C(=O)NC\C=C\1 [Virginiamycin M1],,36.6%
O=C(/C=C/c1ccc(O)c(O)c1)O[C@H]1[C@H](O)C[C@](O)(C(=O)O)C[C@H]1O [Cryptochlorogenic acid],,7.4%
CC1(C)[C@@H](O[C@H]2O[C@H](C(=O)O)[C@@H](O)[C@H](O)[C@H]2O[C@@H]2O[C@H](C(=O)O)[C@@H](O)[C@H](O)[C@H]2O)CC[C@]2(C)[C@H]3C(=O)C=C4[C@@H]5C[C@@](C)(C(=O)O)CC[C@]5(C)CC[C@@]4(C)[C@]3(C)CC[C@@H]12 [Diammonium Glycyrrhizinate],0%,
COC(=O)c1ccc(OC)c(O)c1 [Methyl isovanillate],,12.8%
COc1ccc(-c2oc3c(CCC(C)(C)O)c(O)cc(O)c3c(=O)c2O)cc1 [Wushanicaritin],,51.4%
COc1cc(C(=O)O)ccc1O [Vanillic acid],,50%
O=c1cc(-c2ccccc2)oc2cc(O)cc(O)c12 [Chrysin],,0%
O=C(O)C(O)Cc1cc2ccccc2[nH]1 (stereo not drawn) [Indolelactic acid],,16.7%
O=c1c(O[C@@H]2OC[C@@H](O)[C@H](O)[C@H]2O)c(-c2ccc(O)c(O)c2)oc2cc(O)cc(O)c12 [Reynoutrin],,19.1%
CCCCCCC[C@H](O)CC(=O)CCc1ccc(O)c(OC)c1 [8-Gingerol],,13.3%
C=C(C)[C@H](CC=C(C)C)Cc1c(O)cc(O)c2c1O[C@H](c1ccc(O)cc1O)CC2=O [sophoraflavanone G],,75.7%
O=C(O)C(O)Cc1ccccc1 (racemic) [DL-3-Phenyllactic acid],,22.4%
O=c1cc(-c2ccccc2)c2cc(O)c(O)cc2o1 [Nordalbergin],,17.6%
"CC(=O)c1ccc(O)c(O)c1 [3',4'-Dihydroxyacetophenone]",,12.4%
O=Cc1cccs1 [2-Thiophenecarboxaldehyde],,6.5%
C/C=C(/C)C(=O)O[C@@H]1c2c(ccc3ccc(=O)oc23)OC(C)(C)[C@@H]1OC(C)=O [Pteryxin],,4.8%
CCCCCCCCC[C@H](O)CC(=O)CCc1ccc(O)c(OC)c1 [10-Gingerol],,32.3%
O=c1cc(-c2ccc(O)cc2)oc2cc(O)cc(O)c12 [Apigenin],,55.5%
O=C1/C(=C/c2ccc(O)c(O)c2)COc2cc(O)ccc21 [Sappanone A],,15.6%

Compound,"229E Inhibition rate (229E Inhibition rate, 24 h)",229E Inhibition rate
C=C(C)[C@H](CC=C(C)C)Cc1c(O)cc(OC)c2c1O[C@H](c1ccc(O)cc1OC)CC2=O [(2S)-2'-Methoxykurarinone],,62.1%
COc1ccc(C(C)=O)cc1O [3-Hydroxy-4-methoxyacetophenone],,50.5%
C[C@@H]1O[C@H]2O[C@H]3[C@@H](OC[C@H](O)[C@@H]3O)OC(=O)[C@]34CCC(C)(C)C[C@H]3C3=CC[C@@H]5[C@@]6(C)C[C@H](O)[C@H](O[C@@H]7O[C@H](CO)[C@@H](O)[C@H](O)[C@H]7O[C@@H]7OC[C@H](OC(=O)C[C@](C)(O)CC(=O)O[C@@H]1[C@@H](O[C@@H]1OC[C@@H](O)[C@H](O)[C@H]1O)[C@H]2O)[C@H](O)[C@H]7O)[C@@](C)(CO)[C@@H]6CC[C@@]5(C)[C@]3(C)C[C@H]4O [Tubeimoside II],,0.9%
Cc1ncc(CO)c(C(=O)O)c1O [4-Pyridoxic acid],,22.7%
O=C(O)Cc1ccccc1O [2-Hydroxyphenylacetic acid],,12.4%
N[C@@H](CCC(=O)O)C(=O)O [L-Glutamic acid (monosodium salt)],12%,
CC(C)C[C@H](NC(=O)CN)C(=O)O [Glycyl-L-leucine],,13.8%
O=C(O)[C@H]1O[C@@H](Oc2cc(O)c3c(=O)cc(-c4ccc(O)c(O)c4)oc3c2)[C@H](O)[C@@H](O)[C@@H]1O [Luteolin 7-O-glucuronide],,11.2%
O=C(O)/C=C/c1ccccc1 [Cinnamic acid],21%,
CC1(C)CCC2(CO)C(=C3C=CC4C5(C)CCC(OC6OC(COC7OC(CO)C(O)C(O)C7O)C(OC7OC(CO)C(O)C(O)C7O)C(O)C6O)CC5C(C)(CO)CC4(C)C3(C)CC2O)C1 (stereo not drawn) [Clinodiside A],,8.8%
c1cc2c(cc1[C@H]1OC[C@H]3[C@@H]1CO[C@@H]3c1ccc3c(c1)OCO3)OCO2 [Sesamin],,15.4%
C/C=C(/C)C(=O)O[C@@H]1[C@H](OC(=O)CC(C)C)c2c(ccc3ccc(=O)oc23)OC1(C)C [Praeruptorin C],,32.9%
O=c1c(O)c(-c2ccccc2)oc2cc(O)cc(O)c12 [Galangin],,8%
C/C=C(/C)C(=O)O[C@H]1[C@@H](OC(=O)CC(C)C)c2c(ccc3ccc(=O)oc23)OC1(C)C [Praeruptorin E],,43.4%
CN1CCC=C(C(=O)O)C1 [Arecaidine],7.9%,
N[C@@H](Cc1ccc(O)c([N+](=O)[O-])c1)C(=O)O [3-Nitro-L-tyrosine],,8%
C[C@@H]1CC[C@]2(C(=O)O[C@@H]3O[C@H](CO)[C@@H](O)[C@H](O)[C@H]3O)CC[C@]3(C)C(=CC[C@@H]4[C@@]5(C)CC[C@H](O)[C@@](C)(CO)[C@@H]5CC[C@]43C)[C@@H]2[C@]1(C)O [Pedunculoside],,10.8%
O=c1cc(-c2ccccc2)c2c(O)cc(O)cc2o1 [LC3-mHTT-IN-AN2],,50.8%
O=C1c2c(O)cc(O)cc2O[C@H](c2ccc(O)cc2)[C@H]1O [Dihydrokaempferol],,9.9%
O=c1ccc2cc(O)ccc2o1 [6-Hydroxycoumarin],,10.6%
CCCCCC(C)C(=O)O (stereo not drawn) [2-Methylheptanoic acid],,47.5%

# Reference: publication PMC12431657, “Discovery and mechanistic insights of dibenzoylmethane as a broad spectrum inhibitor of coronavirus” (PLOS Pathogens, 2025)
